RmlCD inh 1536: inhibitors of Mycobacterium tuberculosis RmlC and RmlD coupled enzymes | P9WH09+P9WH11 | RmlC+RmlD coupled enzyme assay, percent inhibition; primary screen in compound mixtures | inhibition, % at 3.6 µM | 160,000 tested, 0.03% active | AID 1533; in the data active = inhibition mostly above about 34%, no sharp cut-off
Target sequence (P9WH09 whole entry, looked up): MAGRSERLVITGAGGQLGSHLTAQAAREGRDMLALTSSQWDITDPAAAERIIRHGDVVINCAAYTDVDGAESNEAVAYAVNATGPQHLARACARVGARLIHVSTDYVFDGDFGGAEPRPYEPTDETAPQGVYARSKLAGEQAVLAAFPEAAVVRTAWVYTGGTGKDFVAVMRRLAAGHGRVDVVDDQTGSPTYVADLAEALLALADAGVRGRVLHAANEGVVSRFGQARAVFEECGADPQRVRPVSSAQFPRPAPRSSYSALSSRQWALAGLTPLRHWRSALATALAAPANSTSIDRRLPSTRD
Target sequence (P9WH11 whole entry, looked up): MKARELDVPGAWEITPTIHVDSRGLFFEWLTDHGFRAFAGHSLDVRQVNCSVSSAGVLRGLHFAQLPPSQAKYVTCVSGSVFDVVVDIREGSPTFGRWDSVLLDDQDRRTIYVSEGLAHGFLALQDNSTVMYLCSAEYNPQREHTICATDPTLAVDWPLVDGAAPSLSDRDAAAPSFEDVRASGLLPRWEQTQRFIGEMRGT
Of the large screens only hits and unclear results are named; the others gave an inactive call. Only a selection was taken, and hits are over-represented in it overall.

O=C(Nc1nc2ccccc2s1)c1cc(-c2ccco2)nc2ccccc12	RmlCD inh 1536 37
Nc1c2ccccc2nc2ccccc12	none
Cc1c(Cc2ccccc2)c(=O)oc2cc(O)cc(O)c12	none
N#Cc1c(Nc2ccccc2)sc(C(=O)C2CC2)c1N	none
COc1ccc(-c2cc(C(F)(F)F)n3nc(C(=O)Nc4cc(C)on4)cc3n2)cc1OC	none
COc1ccc(/C=N/NC(=O)c2sc3nc(C)cc(C)c3c2N)cc1	none
COc1ccc(-c2cc3nc(C)n(N)c(=O)c3s2)cc1	none
COc1ccc(/C=C(\C#N)C(=O)OCC(=O)NCc2ccc(Cl)cc2)cc1	none
CC(=O)N1CCN(C(=S)Nc2cc(S(=O)(=O)N3CCOCC3)ccc2Cl)CC1	none
CCOc1cc(/C=N\Nc2nc(-c3ccc(C)cc3)c(NC(C)=O)s2)ccc1O	none
Cc1cccn2c(=O)c(C=NCCO)c(Nc3ccc(Cl)cc3)nc12	none
Cc1cccn2c(=O)c(C=Nc3ccc(Cl)cc3)c(NCCO)nc12	none
O=C(CCc1ccccn1)N1CCCC(CNS(=O)(=O)c2cccs2)C1 (stereo not given)	none
CCOC(=O)C1(Cc2ccccc2)CCN(Cc2cn[nH]c2-c2ccccc2)CC1	none
Cc1cc(C)c2c(N)c(C(=O)c3ccccc3)sc2n1	none
Cc1ccc(NC(=S)N/C(=N/S(=O)(=O)c2ccccc2)c2ccccc2)cc1	none
Cc1ccc(-c2c(C(=O)NNC(=S)NCC3CCCO3)csc2C)cc1 (stereo not given)	none
CC(=O)Nc1ccc(NC(=O)C(C)OC(=O)CNS(=O)(=O)c2cccc(Cl)c2)cc1 (stereo not given)	none
CCCCOCCCn1c(-c2ccco2)nc2nc3ccccc3nc21	RmlCD inh 1536 57
COc1ccc(OC)c(/C=N/NC(=O)c2cc3c(OC)cccc3[nH]2)c1	none
O=[N+]([O-])c1ccc2c(c1)N([O-])C1(CCCCC1)[N+]2=O	none
Cc1cccn2c(=O)c3cc(C(=O)NCCc4ccccc4)c(=N)n(CCCn4ccnc4)c3nc12	none
COc1ccc(-n2c(=O)/c(=C\c3cccs3)s/c2=C(/C#N)C(=O)NCCN2CCOCC2)cc1	none
CCOC(=O)CC(=O)CSc1nc2ccc(C)cc2cc1C#N	none
CC1CN(S(=O)(=O)c2cccc(C(=O)OCc3cc(=O)oc4cc(O)ccc34)c2)CC(C)O1 (stereo not given)	RmlCD inh 1536 64
COc1ccc(-c2cc(C(F)(F)F)n3nc(C(=O)N4CCC5(CC4)OCCO5)cc3n2)cc1OC	none
NC(=O)C1CCN(CC(=O)N2N=CCC2c2ccccc2)CC1 (stereo not given)	none
Cc1cc(C)nc(NNC(=O)c2ccccc2O)n1	none
CCC(=O)Oc1ccc2c(C)c(Cl)c(=O)oc2c1	RmlCD inh 1536 43
Cn1c(SCC(=O)N/N=C/c2ccc([N+](=O)[O-])s2)nnc1-c1ccc(Cl)cc1	none
COc1cccc(/C=N/NC(=O)c2cc3c(OC)cccc3[nH]2)c1O	RmlCD inh 1536 69
COC(=O)Cc1c(C)c2ccc(OC(=O)c3ccco3)cc2oc1=O	RmlCD inh 1536 83
COc1ccc(CNC(=O)C2CCCN2)cc1OC (stereo not given)	none
O=C(CCl)NC(=O)NC12CC3CC(CC(C3)C1)C2	none
COc1ccc(N(CCC#N)S(=O)(=O)c2cccc3nsnc23)cc1	none
Cc1cccn2c(=O)c(C=Nc3ccccc3)c(NCCO)nc12	RmlCD inh 1536 55
COc1cccc(/C=N/NC(=O)c2cc3c(OC)cccc3[nH]2)c1OC	none
O=Cc1ccc(-n2nncc2-c2ccc([N+](=O)[O-])cc2)cc1	none
COc1cccc(C(=O)Nc2cc3c(cc2C(C)=O)OCCO3)c1	none
O=C(CCn1nc(-c2ccc(Cl)cc2)c2ccccc2c1=O)Nc1cccnc1	none
CN(C)c1c2ccccc2nc2c(F)c(F)c(F)c(F)c12	RmlCD inh 1536 41
CCOC(=O)CC(=O)CSc1nc(CC)c(C)cc1C#N	RmlCD inh 1536 36
CCOc1ccccc1N(C)C(=O)c1nn(-c2ccc(OC)cc2OC)c(=O)c2ccccc12	none
O=C(O)c1nccnc1C(=O)Nc1ccccc1-c1ccccc1	none
NC(=O)c1nn(-c2ccccc2)nc1N	RmlCD inh 1536 79
COCCCn1c(=N)c(C(=O)NCC2CCCO2)cc2c(=O)n3ccccc3nc21 (stereo not given)	none
O=C(Cc1ccccc1)NCC(=O)OCC(=O)c1ccc(Cl)c([N+](=O)[O-])c1	none
O=C(Nc1cccc2ncccc12)C(c1ccccc1)c1ccccc1	none
Nc1nn(-c2ccccc2)nc1C(=O)OCc1ccccc1	none
Clc1ccc2oc3c(Cl)ncnc3c2c1	none
O=C(Cc1ccc(Cl)c(Cl)c1)Nc1ccc2[nH]c(=O)[nH]c2c1	none
O=C(Nc1nccs1)c1cc(-c2ccco2)nc2ccccc12	none
N#C/C(=C/c1ccncc1)c1nc2ccccc2s1	none
COc1cc(/C=C(\C#N)c2nc3ccccc3s2)ccc1OCC(=O)Nc1ccccc1	none
CCNC(=O)c1cc2c(=O)n3cccc(C)c3nc2n(CCc2ccccc2)c1=N	RmlCD inh 1536 32
CCCCNC(=O)c1cc2c(=O)n3cccc(C)c3nc2n(Cc2ccccc2)c1=N	none
COc1ccc(-c2cc3nc4n(c(=O)c3s2)CCC4)cc1	RmlCD inh 1536 77
CN(C)c1cccc(C(=O)OCc2cc(=O)oc3cc(O)ccc23)c1	none
CCCCc1c(C)c2ccc(OCC(C)=O)cc2oc1=O	none
C/C(=N\NC(=O)CSc1nc(C)cc(C)n1)c1ccc2c(c1)OCCO2	none
Cc1cc(C)c2c(N)c(C(=O)N/N=C/c3cccs3)sc2n1	RmlCD inh 1536 55
N#C/C(=C\c1cccnc1)c1nc2ccccc2[nH]1	none
Cc1c(N)cc[n+](CC(=O)c2ccccc2)c1C	none
O=c1[nH]c(Nc2ccc3c(c2)OCCO3)nnc1Cc1ccc(Cl)cc1	none
Cc1ccc(-n2c(-c3ccco3)nc3nc4ccccc4nc32)cc1F	none
COc1ccccc1NC(=O)COc1ccccc1C(=O)Nc1ccccc1	none
CC(=O)c1ccc(OC(=O)c2cc3ccccc3oc2=O)cc1	none
Cc1ccc2nc(NC(=O)c3cc(-c4ccco4)nc4ccccc34)sc2c1	none
COC(=O)Cc1c(C)c2ccc(OC(C)C)cc2oc1=O	none
N#C/C(=C\c1ccncc1)c1nc2ccccc2[nH]1	RmlCD inh 1536 34
COc1ccc(-c2ccnc3c(C#N)cnn23)cc1	RmlCD inh 1536 44
CCOC(=O)c1cc(-c2cccnc2)nn1-c1ccccc1C	none
Cc1ccccc1NC(=O)COC(=O)c1c[nH]c(=O)[nH]c1=O	none
N#Cc1cnn2c(-c3ccccc3)ccnc12	none
CCn1c(-c2ccco2)nc2ccccc21	none
COCCCn1c(=O)/c(=C\c2ccc(OC(F)F)c(OC)c2)s/c1=C(/C#N)C(=O)NCCOC	RmlCD inh 1536 66
CN(C)Cc1c(O)ccc2c3c(c(=O)oc12)CCCCC3	none
Cc1nn(-c2ccccc2)nc1C(N)=O	none
COc1ccc(-c2cc3nc4n(c(=O)c3s2)CCCCC4)cc1	none
CC1CN(S(=O)(=O)c2cccc(C(=O)OCC(=O)c3cccs3)c2)CC(C)O1 (stereo not given)	none
Cc1cc(C)c(NC(=O)COc2ccccc2C(=O)Nc2ccc3c(c2)oc2ccccc23)c(C)c1	RmlCD inh 1536 99
COc1ccc(-c2ccnc3nc(N4CCN(c5ccccc5)CC4)nn23)cc1	none
Cc1ccc2c(c1)c1ncnc(N3CCN(c4ccccc4)CC3)c1n2C	none
O=c1oc2c(CN3CCOCC3)c(O)c(Cl)cc2c2c1CCCC2	none
CC1CC(C)(C)NC(=S)N1CCCC(=O)NCc1ccccc1 (stereo not given)	none
O=C(Cc1ccccc1[N+](=O)[O-])NCCCN1CCOCC1	none
CC(=O)Nc1sc(/C(C#N)=C/c2ccc(Cl)c(Cl)c2)nc1-c1ccc(C)cc1	RmlCD inh 1536 75
CCCCCNC(=O)c1ccc2c(=O)n(CCCN3CCCC3=O)c(=S)[nH]c2c1	none
COCCCn1c(=N)c(C(=O)NCC2CCCO2)cc2c(=O)n3cccc(C)c3nc21 (stereo not given)	none
Cc1c2ccccc2nc2c(F)c(N(C)C)c(F)c(F)c12	none

High-throughput results from PubChem.
